Assay outcomes (PubChem)
Shown is part of a subset that was picked to be rich in hits.
Marburg entry inh: blocks Marburg virus binding to or entry into cells; Marburg virus pseudotyped entry inhibition, cell reporter; Potency, µM (titrated, usually from 37.8 µM), most hits filed as inhibitors; 1.8% of 300,000 active; calls by dose curve; tested in HEK293 cells
CHX counter: counter-screen hit for Shiga toxin inhibitors, cycloheximide; cell reporter, cycloheximide protein synthesis inhibition counterscreen; 12% of 300,000 active; max response, %; in the data active means max response mostly above about 13%, no sharp cut-off; inactive means mostly below about 14%; further: read at 38.3 µM for the half of the compounds with a filed dose
AMA1 RON2 block: AMA1-RON2 (P. falciparum) interaction inhibition | AlphaScreen AMA1-biotinylated RON2 peptide binding | 0.2% of 360,000 active | Potency, µM (highest dose often 58.2 µM), usual class: inhibitors; active means well fitted inhibition curve with a large enough effect; inconclusive means small, poorly fitted or top-dose-only effect; inactive means no such curve, though single readings can be large or run the other way; further: nearly all actives have a fitted effect of over 45% in size
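AMA1 (3D7) with his tag at 25 nM final met compounds first, then biotinylated RON2 peptide at 25 nM; detection used donor plus acceptor beads, 10 µg/mL apiece, read by AlphaScreen after 30 min at room temperature.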
Shiga inhibitor: inhibitors of Shiga toxin in Vero cells; Vero cells, Shiga toxin protein synthesis inhibition reporter; inhibition, % at 38.7 µM; 9.2% of 290,000 active; AID 2315; in the data active means inhibition mostly above about 28%, no sharp cut-off; inactive means mostly below about 43%
Lassa entry inh: Lassa virus entry inhibition; Potency, µM (titrated, usually from 37.9 µM), actives largely listed as inhibitors; AID 540256; 1.2% of 300,000 active; Lassa virus pseudotype entry inhibition, cell reporter; calls by dose curve; tested in HEK293 cells; further: nearly all actives have a fitted effect of over 50% in size
Each line names hits and unclear results; the compound was inactive in the other large screens.

Cc1cc(OC(=O)N2CCCCC2)cc(C)c1Cl	none
N/C(=N\OC(=O)c1ccccc1[N+](=O)[O-])c1ccccn1	Marburg entry inh inconclusive, Lassa entry inh inconclusive
CC(=O)Nc1ccc(OS(=O)(=O)c2ccc(C(C)(C)C)cc2)cc1	CHX counter 12 (no result: Marburg entry inh, AMA1 RON2 block, Lassa entry inh)
COc1cccc(-c2noc(-c3cccnc3)n2)c1	Marburg entry inh inconclusive, CHX counter 34, Shiga inhibitor 68, Lassa entry inh inconclusive
CC(C)c1ccc(C(=O)N2CCCN(C(=O)c3ccc(C(C)C)cc3)CC2)cc1	Marburg entry inh inconclusive, Lassa entry inh inconclusive
C/C=C/c1ccc(OCCn2cncn2)c(OC)c1	none
CCCCC#C[C@@H]1C=C[C@H](Oc2ccc(C(=O)OC)cc2)[C@@H](COC(=O)OCC)O1	none (no result: CHX counter, AMA1 RON2 block, Shiga inhibitor, Lassa entry inh)
CCC1CCCCN1C(=O)COC(=O)c1cccs1 (stereo not given)	Marburg entry inh inconclusive (no result: CHX counter, Shiga inhibitor)
CC#CC(=O)N1CCC(C(=O)Nc2ccc(Oc3ccccc3)nc2)CC1	CHX counter 34.4, Shiga inhibitor 86.8 (no result: Marburg entry inh, Lassa entry inh)
C=CCNC(=O)CN1CCC(NC(=O)c2ccco2)CC1	none
CC(C)(C)NC(=S)NNC(=O)c1cccc(Br)c1	CHX counter 40.4, Shiga inhibitor 74.3 (no result: Marburg entry inh, Lassa entry inh)
Cc1ccc(SCC(=O)NCC(C)C)cc1	Shiga inhibitor 44
CNC(=O)c1ccc2nc(CCc3ccccc3)oc2c1	none (no result: Marburg entry inh, CHX counter, AMA1 RON2 block, Shiga inhibitor)
COc1ccccc1N1C(=O)C(Cl)=C(Nc2ccccc2O)C1=O	CHX counter 32, Shiga inhibitor 103
CCOC(=O)N1CCC(NC(=O)c2cc(C(=O)Nc3ccc(S(=O)(=O)N4CCCCC4)cc3)ccc2CO)CC1	none (no result: Marburg entry inh, Lassa entry inh)
O=C(CSc1cn(CC(=O)N2CCCCCC2)c2ccccc12)Nc1ccccc1F	none (no result: Marburg entry inh, CHX counter, AMA1 RON2 block, Shiga inhibitor)
CCN1CCN(Cc2ccc(OCc3ccccc3)cc2)CC1	Marburg entry inh inconclusive, CHX counter 50, Shiga inhibitor active, Lassa entry inh inconclusive
O=C(NCCc1nc2ccc(Cl)cc2[nH]1)C1CCC(=O)N(Cc2cccc(F)c2)C1 (stereo not given)	Marburg entry inh inconclusive
O=C(Nc1ccc(Cl)cc1)Nc1nnc(Cc2ccc([N+](=O)[O-])cc2)s1	none (no result: Marburg entry inh, Lassa entry inh)
O=C(CCl)Nc1ccc(-c2ccccc2)cc1	Marburg entry inh inconclusive, Lassa entry inh 10.3µM
COC(=O)c1ccc(NC(=S)NNC(=O)c2ccccc2)cc1	CHX counter 25.7
Cc1cc2nc(-c3ccc(C#N)cc3)c(Cc3ccsc3)n2c(C)c1Br	none (no result: Marburg entry inh, CHX counter, Shiga inhibitor, Lassa entry inh)
CN(C)c1ccc(NC(=O)CCn2c(=S)oc3ccccc32)cc1	CHX counter 55, Shiga inhibitor 95 (no result: Marburg entry inh, Lassa entry inh)
CC(=O)N1CCC(=NNC(=O)c2cccs2)CC1	Marburg entry inh inconclusive, CHX counter 55, Shiga inhibitor active
CC1(C)CN(C2CCCCC2)C(=O)[C@@H]1CC(=O)Nc1ccccc1	none (no result: Marburg entry inh, CHX counter, AMA1 RON2 block, Shiga inhibitor)
O=C1CCCCN1CCC(=O)N1CCCC(N2CCN(c3cccc(Cl)c3)CC2)C1 (stereo not given)	CHX counter 24.1, Shiga inhibitor 35.4
O=P(Nc1ccccc1)(Nc1ccccc1)c1ccccc1	Marburg entry inh inconclusive (no result: CHX counter, Shiga inhibitor)
COc1ccc(C(=O)c2coc3ccc(OC(C)=O)cc23)cc1	Marburg entry inh inconclusive, CHX counter 27, Shiga inhibitor 72, Lassa entry inh inconclusive
COc1cccc(C(c2sc3nc(-c4ccco4)nn3c2O)N2CCC(C)CC2)c1 (stereo not given)	none (no result: Marburg entry inh, CHX counter, AMA1 RON2 block, Shiga inhibitor)
COc1ccc2[nH]c(=O)c(CN(Cc3ccco3)C(c3nnnn3Cc3ccccc3)C(C)C)cc2c1 (stereo not given)	Marburg entry inh 13µM, Lassa entry inh inconclusive
Cc1nnc2c(N3CCN(c4ccc(F)cc4)CC3)nc3ccc(C(=O)c4ccccc4)cc3n12	none (no result: Marburg entry inh, CHX counter, AMA1 RON2 block, Shiga inhibitor)
CCn1cc(S(=O)(=O)c2cccc(Cl)c2)c(=O)c2cc(F)c(N3CCN(C)CC3)cc21	none (no result: Marburg entry inh, CHX counter, AMA1 RON2 block, Shiga inhibitor)
O=C(N/N=C/c1ccccc1F)NC1CCCCC1	CHX counter 18.2, Shiga inhibitor 33.1
CCc1cc2c(=O)c(-c3nc4ccccc4n3C)c(C)oc2c(CN(CC)CC)c1O	none
COC(=O)CNC(=O)COc1ccccc1	Lassa entry inh inconclusive
Clc1cccc(CN2CCCCCC2)c1	none (no result: Marburg entry inh, Lassa entry inh)
COc1ccc(N2CC(C(=O)N3CCc4ccccc43)CC2=O)cc1 (stereo not given)	none (no result: CHX counter, Shiga inhibitor)
O=C(Nc1ccc(NC(=O)c2ccccc2Br)cc1)c1ccccc1	none (no result: Marburg entry inh, Lassa entry inh)
C=COCCNC(=O)Nc1ccc(Cl)c(Cl)c1	CHX counter 30.7, Shiga inhibitor 54.1
O=C(c1ccc(CSc2ccc(Cl)cc2)cc1)N1CCOCC1	none (no result: Marburg entry inh, Lassa entry inh)
CN(c1cccc(Cl)c1)S(=O)(=O)c1cccc(C(=O)Nc2ccc3c(c2)CCC3)c1	Marburg entry inh 2.24µM, CHX counter 30.0, Shiga inhibitor 46.9, Lassa entry inh inconclusive
N#Cc1nc(COc2ccccc2F)oc1N1CCCCCC1	Marburg entry inh inconclusive, CHX counter 24, Shiga inhibitor 28
CC1CC(=O)N(c2ccc(NCCc3ccc(O)cc3)c([N+](=O)[O-])c2)C1=O (stereo not given)	CHX counter 22, Shiga inhibitor 41, Lassa entry inh inconclusive
Nc1cc(C(F)(F)F)ccc1NCCc1ccccn1	none
O=C(NNC(=O)c1ccc([N+](=O)[O-])o1)c1ccccc1	Marburg entry inh inconclusive, CHX counter 25
CCOC(=O)c1csc(-n2nc(C)cc2C(F)(F)F)n1	CHX counter 33, Lassa entry inh inconclusive
CCN1CCc2c(OCC(=O)N3N=C(c4cccs4)CC3c3ccc(F)cc3)cccc2C1=O (stereo not given)	Marburg entry inh inconclusive, Lassa entry inh 11.2µM
C[C@]12CC[C@@H]3[C@@H](CCC4=CC(=O)CC[C@@H]43)[C@@H]1CC[C@@H]2OC(=O)CCc1ccccc1	none (no result: Marburg entry inh, AMA1 RON2 block, Lassa entry inh)
CC(C)c1ccc(C(=O)Nc2ccc(CN3CCOCC3)cc2)cc1	Marburg entry inh inconclusive, CHX counter 23, Shiga inhibitor 55
COc1ccc(C(=O)Nc2ccccc2C(=O)NCCN2CCOCC2)cc1	none
CC1CCCCN1Cc1c(O)ccc2c(=O)c(-c3ccc(Cl)cc3)coc12 (stereo not given)	Marburg entry inh inconclusive, CHX counter 30
O=C(CSc1cn[nH]n1)Nc1cccc(C(F)(F)F)c1	none
C=C(C)C1CC=C(C)/C(=N/NC(=O)c2cccs2)C1 (stereo not given)	Marburg entry inh inconclusive, CHX counter 22, Shiga inhibitor 77
CC(=O)NS(=O)(=O)c1ccc(NC(=O)CC(C)c2ccccc2)cc1 (stereo not given)	Marburg entry inh inconclusive
COc1ccc(/C=N/NC(=O)c2c(C)nnn2-c2nonc2N)cc1OC	none
O=C(Nc1ccc(NC(=O)c2ccccc2F)cn1)c1ccco1	Marburg entry inh 4µM, CHX counter 18, Lassa entry inh inconclusive
CCOC(=O)COc1nc2c(c(-c3ccco3)c1C#N)CCc1ccccc1-2	Shiga inhibitor 42
O=C(C1CCCCC1)N1CCCc2ccccc21	CHX counter 22
Cc1cc(C)c(S(=O)(=O)Nc2ccc(-c3cn4ccccc4n3)cc2)c(C)c1	Marburg entry inh inconclusive
CCOc1ccccc1N=Nc1c(C)[nH]n(C(N)=S)c1=O	none
Cc1cc(C(=O)N/N=C/C=C/c2ccccc2)c(C)o1	none
CCOC(=O)c1cc(C)n(Cc2ccccc2)c1C	none
COc1ccc(OC)c(C(=O)c2coc3ccc(OC(C)=O)cc23)c1	Marburg entry inh inconclusive, Shiga inhibitor 38, Lassa entry inh 11µM
